Several values for one entry are separate records, joined by “and”; a condition that tells them apart may be missing. Identical values can stand only once. Like-named read-outs stand apart in the source and are kept apart here.

In assay [1] the test system is AAK1. The settings on record: n = 1.
The subject of assay [2] is ABL1-nonphosphorylated. The settings on record: concentration: 1 μM, replicates: in singlicate; n = 1.
The subject of assay [3] is ABL1-phosphorylated. The settings on record: concentration: 1 μM, replicates: in singlicate; n = 1.
Assay [4] relates to ABL2. The note with it: n = 1.
The test system of assay [5] is ACVR1B. The note with it: concentration: 1 μM, replicates: in singlicate; n = 1.
Assay [6] deals with ACVR1. The settings on record: n = 1.
Assay [7] relates to ACVR2A. The settings on record: concentration: 1 μM, replicates: in singlicate; n = 1.
Setting [8] is: concentration: 1 μM,replicates: in singlicate, 1 µM.
Setting [9] is: concentration: 1 μM, replicates: in singlicate.
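Also: KINOMEscan kinase panel screen.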

For `CSc1nn2c(=O)cc(N3CCOCC3)nc2n1Cc1cccc(C(F)(F)F)c1C` [GSK2363608], the “%Inh” value in assay [1] (setting [8]) was 3% and 25%; in assay [2] it was 0%; in assay [3], 0%; in assay [4] (setting [8]), 5% and 17%; in assay [5], 0%; in assay [6] (setting [8]) it was 0% and 14%. Also, the “%Inh” value in assay [7] was determined as 0%.
In the case of `O=C1NC(=O)C(N2CCc3ccccc32)=C1c1ccccc1Cl` [SB-373598], the “%Inh” value in assay [1] (setting [9]) was 7%; in assay [2] it was 12%; in assay [3] it was 97.7%; in assay [4] (setting [9]) it was 15%; in assay [5], 35%; in assay [6] (setting [9]), 27%. Further, the “%Inh” value in assay [7] is 25%.
On to `COc1ccc2nc(-c3cccc(C)n3)nc(Nc3ccncc3)c2c1` [GSK204919], for which the “%Inh” value is recorded as 0% in assay [1] (setting [9]); 0% in assay [2]; 0% in assay [3]; 12% in assay [4] (setting [9]); 0% in assay [6] (setting [9]); 0% in assay [7].
For `Fc1cccc(COc2nnc(-c3ccc4c(c3)CCO4)o2)c1`, the “%Inh” value is given as 26% in assay [1] (setting [9]); 25% in assay [2]; 0% in assay [3]; 22% in assay [4] (setting [9]); 0% in assay [5]; 0% in assay [6] (setting [9]). Besides, in assay [7], the “%Inh” value is listed as 0%.
Take `O=C(Nc1ccccc1)Nc1cccc(Oc2ccc3nccn3n2)c1`: the “%Inh” value was 0% in assay [1] (setting [9]); 89% in assay [2]; 6% in assay [3]; 31% in assay [4] (setting [9]); 0% in assay [5]; 0% in assay [6] (setting [9]). Besides, in assay [7], the “%Inh” value worked out at 0%.
`CC1=C(C(=O)Nc2cc3cn[nH]c3cc2F)C(c2ccc(C(F)(F)F)cc2)CC(=O)N1` (centres unmarked) [GSK429286]: the “%Inh” value in assay [1] (setting [9]) is on record as 0%; in assay [2], 0%; in assay [3], 0%; in assay [4] (setting [9]) it was 19%; in assay [5], 0%; in assay [6] (setting [9]) it was 0%. Moreover, the “%Inh” value in assay [7] came to 83%.
For the compound `Cc1ccc(NC(=O)Nc2cccc(Cl)c2)cc1-c1ccc(C(=O)Nc2ccncc2)cc1` [GSK1398468], the “%Inh” value is on record as 37% in assay [1] (setting [9]); 0% in assay [2]; 1% in assay [3]; 17% in assay [4] (setting [9]); 0% in assay [5]; 0% in assay [6] (setting [9]). For the same compound, in assay [7], the “%Inh” value was determined as 0%.
Regarding `Cc1c(Cn2ccn3c(=O)cc(N4CCOCC4)nc23)cccc1C(F)(F)F` [GSK2289044], the “%Inh” value in assay [1] (setting [9]) is recorded as 16%; in assay [2] it was 0%; in assay [3], 0%; in assay [4] (setting [9]), 0%; in assay [5], 0%; in assay [6] (setting [9]) it was 3%. Further, the “%Inh” value in assay [7] was 0%.
Regarding `Cc1ccccc1-n1cnc2c(N)ncnc21` [SKF-97510], the “%Inh” value in assay [1] (setting [9]) stood at 1%; in assay [2], 100%; in assay [3], 3%; in assay [4] (setting [9]) it was 0%; in assay [5], 0%; in assay [6] (setting [9]), 10%. In addition, the “%Inh” value in assay [7] amounted to 0%.
With `Fc1cc(Cl)ccc1Nc1ccnc2cc(I)ccc12` [GW551191], the “%Inh” value in assay [1] (setting [9]) turned out to be 11%; in assay [2], 22%; in assay [3], 26%; in assay [4] (setting [9]), 29%; in assay [5], 0%; in assay [6] (setting [9]), 54%. Moreover, the “%Inh” value in assay [7] stood at 0%.
As to `COc1ccc(CNC(=O)NC2CCN(c3ccnc(Nc4cc(OC)c(OC)c(OC)c4)n3)C2)cc1` (centres unmarked) [GSK1379748], the “%Inh” value is 49% in assay [1] (setting [9]); 0% in assay [2]; 0% in assay [3]; 0% in assay [4] (setting [9]); 0% in assay [5]; 15% in assay [6] (setting [9]). For the same compound, the “%Inh” value in assay [7] stood at 0%.
For the compound `Fc1cc(Cl)ccc1Nc1ccnc2cc(-c3ccc(CN4CCCCC4)o3)ccc12` [GW560116], the “%Inh” value in assay [1] (setting [9]) is given as 1%; in assay [2], 47%; in assay [3], 49%; in assay [4] (setting [9]), 14%; in assay [5], 0%; in assay [6] (setting [9]), 5%. For the same compound, the “%Inh” value in assay [7] was 0%.
For the compound `COc1cc2ncnc(Nc3ccc4nc(-c5ccccc5)[nH]c4c3)c2cc1OC.Cl` [GW282450], the “%Inh” value is 6% in assay [1] (setting [9]); 0% in assay [2]; 0% in assay [3]; 5% in assay [4] (setting [9]); 0% in assay [5]; 0% in assay [6] (setting [9]). For the same compound, the “%Inh” value in assay [7] was 0%.
As to `Cc1ccc(C(=O)Nc2ccc(Nc3ccnc4cc(-c5ccccn5)ccc34)cc2O)cc1.Cl` [GW440146], the “%Inh” value in assay [1] (setting [9]) is on record as 4%; in assay [2] it was 68%; in assay [3] it was 31%; in assay [4] (setting [9]), 18%; in assay [5], 0%; in assay [6] (setting [9]), 0%. Also, the “%Inh” value in assay [7] was found to be 0%.
`Cc1cccc(-c2nc(Nc3ccc4[nH]ncc4c3)c3ccccc3n2)n1` [GW857175]: the “%Inh” value in assay [1] (setting [9]) worked out at 0%; in assay [2], 19%; in assay [3], 14%; in assay [4] (setting [9]) it was 3%; in assay [5] it was 100%; in assay [6] (setting [9]), 0%. Further, the “%Inh” value in assay [7] worked out at 0%.
Turning to `NC(=O)c1nnc2ccccc2c1N`, the “%Inh” value in assay [1] (setting [9]) was determined as 35%; in assay [2] it was 25%; in assay [3] it was 6%; in assay [4] (setting [9]), 65%; in assay [5], 0%; in assay [6] (setting [9]) it was 0%. The “%Inh” value in assay [7] is recorded as 22%.
On to `Cc1cc(-c2ccc3c(c2)CC[C@@H](N[C@@H](C)c2ccccc2)C3)cnc1N.Cl` [GW412617], for which the “%Inh” value came to 100% in assay [1] (setting [9]); 8% in assay [2]; 9% in assay [3]; 6% in assay [4] (setting [9]); 0% in assay [5]; 34% in assay [6] (setting [9]). Further, in assay [7], the “%Inh” value is recorded as 0%.
In the case of `COc1cc(Nc2nccc(N3CCC(NC(=O)Nc4cc(C)ccc4C)C3)n2)cc(OC)c1OC` (centres unmarked) [GSK1379762], the “%Inh” value came to 46% in assay [1] (setting [9]); 0% in assay [2]; 0% in assay [3]; 22% in assay [4] (setting [9]); 0% in assay [5]; 12% in assay [6] (setting [9]). The “%Inh” value in assay [7] is given as 0%.
